# p53null 39C tox – kills p53 null cells at the nonpermissive temperature; H1299 p53-null (neo) cells, 39C, ATPlite viability, 24 h; 55,000 tested, 0.97% active; Potency, µM (doses to about 46.1 µM), without a hit: at the top dose activity, negative = cell killing, hits mostly cytotoxic;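 also: 0% = DMSO only and -100% = full killing by 100 µM tamoxifen; nearly all actives have a fitted effect of over 50% in size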
#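 Luminescent ATP signal reported cell survival after H1299 lines (neo, p53 null; or p53 A138V) received up to 46 uM compound and 24 hr incubation at 39C.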
# S16 F2sN tox – S16 Schwann cell cytotoxicity; S16 Pmp22-F2sN Schwann cells viability, CellTiter-Glo, 24 h; Potency, µM (highest dose often 57.5 µM), for inactives: at the highest dose activity change, negative = cytotoxicity, hits mostly cytotoxic; 43,000 tested, 0.48% active; also: % is scaled to controls: 0 for no effect and ±100 for the full control effect; nearly all actives have a fitted effect of over 65% in size
#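 S16 Schwann cells carrying the Pmp22-F2sN reporter, seeded in 1536-well format, were exposed to library compounds for 24 h at 37C. Viability was read as CellTiter-Glo luminescence after 15 min at room temperature.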
# p53null 32C kill – kills p53 null cells at the permissive temperature | H1299-neo p53 null cells, ATP luminescence, 24 h, 32C | Potency, µM (highest dose often 46.1 µM), inactives show at the highest dose activity change, negative = cytotoxicity, hits mostly cytotoxic | 55,000 tested, 0.62% active;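 also: 0% = DMSO only and -100% = full killing by 100 µM tamoxifen; nearly all actives have a fitted effect of over 55% in size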
#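 Cells lacking p53 (H1299-neo) are plated at 600 per well and allowed to settle overnight at 37C. Test compounds (up to 46 uM) are added and held 24 hours at 32C, then ATP is quantified by luminescence.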
# GALC G270D act – raises human GALC G270D mutant activity in cells. Potency, µM (doses to about 57.5 µM), usual class: activators. P54803. AID 1159614. 45,000 tested, 0.1% active. 145M-Twi-hGALC-G270D cells (Twitcher mouse brain line with human GALC G270D), HMU-beta-Gal fluorescence, 48 h; also: 0% is about no effect; nearly all actives have a fitted effect of over 65% in size
# Target sequence (P54803 whole entry G286D): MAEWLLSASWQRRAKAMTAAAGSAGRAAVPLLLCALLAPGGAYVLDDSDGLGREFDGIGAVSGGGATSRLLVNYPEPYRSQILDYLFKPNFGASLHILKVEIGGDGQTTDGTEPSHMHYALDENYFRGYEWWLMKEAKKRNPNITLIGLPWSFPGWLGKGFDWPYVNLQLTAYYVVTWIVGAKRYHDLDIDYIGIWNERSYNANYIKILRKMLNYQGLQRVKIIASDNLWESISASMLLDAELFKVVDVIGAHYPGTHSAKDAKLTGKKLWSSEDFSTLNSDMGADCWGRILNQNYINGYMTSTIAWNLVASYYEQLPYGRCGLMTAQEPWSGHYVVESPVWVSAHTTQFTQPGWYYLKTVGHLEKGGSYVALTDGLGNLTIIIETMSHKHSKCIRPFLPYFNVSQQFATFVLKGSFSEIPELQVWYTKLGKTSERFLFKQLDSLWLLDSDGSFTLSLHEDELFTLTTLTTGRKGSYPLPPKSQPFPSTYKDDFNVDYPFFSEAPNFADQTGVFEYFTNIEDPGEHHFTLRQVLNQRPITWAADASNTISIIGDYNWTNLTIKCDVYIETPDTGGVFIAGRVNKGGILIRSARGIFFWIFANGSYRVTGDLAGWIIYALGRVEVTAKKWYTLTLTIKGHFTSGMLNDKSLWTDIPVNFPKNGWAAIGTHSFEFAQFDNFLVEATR
#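 Fluorogenic HMU-b-Gal hydrolysis (0.1 mM final, pH 5.2 citrate-phosphate with 1 mg/mL sodium taurocholate; carbonate stop buffer) measures mutant GALC activity after compound treatment of live 145M-Twi Twitcher brain cells stably carrying human GALC-G270D, with wild-type GALC line alongside; activation sought.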
# pS6 MEF inh – inhibitors of mTORC1 signaling in Tsc2-/- p53-/- MEF cells; Tsc2-/- p53-/- MEF, phospho-rpS6 immunofluorescence/PI, 24 h; Potency, µM (doses to about 38.3 µM), for inactives: at the highest dose activity change, negative = inhibition, actives largely listed as inhibitors; 44,000 tested, 0.78% active;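 also: plate controls were DMSO for no effect and rapamycin for full effect; nearly all actives have a fitted effect of over 50% in size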
#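 Readout is phospho-S6 Alexa 488 signal normalized to PI per well, reported as % active cells with thresholds set from rapamycin (7.5 nM) and DMSO controls. Cells: Tsc2-/-, p53-/- MEFs, 24 hrs compound at 37 C; PI cell number serves as viability.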
# PMP22 txn prim – modulates PMP22 transcription in S16 Schwann cells; S16 Pmp22-F2sN Schwann cells (luciferase reporters placed in the Pmp22 gene), FLuc/NLuc coincidence luminescence, 24 h; Potency, µM (top dose mostly 57.5 µM), for inactives: at the highest dose activity change, negative = inhibition, most hits filed as inhibitors; AID 1508649; 43,000 tested, 2% active; active = clear falling dose curves in both reporters; inconclusive = both reporters move, but less clearly or upward; inactive = either reporter flat; the % is the NLuc reporter signal; also: % is scaled to controls: 0 for no effect and ±100 for the full control effect
#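 Schwann cells carrying the coincidence reporter were exposed to library compounds for 24 h at 37C, then lysed and read for FLuc and, after quenching, NLuc luminescence on a CCD imager.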
# The depositor's hits bear a star; i = inactive; ? = inconclusive; · = no result shown; [ ] = dose if it differs, or a comment. Rows were chosen to be rich in hits. Some 3% of all compounds tested hit in one or more screens of this group. Unless noted, calls follow the shape of the dose curve; as a rule, active = well fitted curve in the direction sought with a large enough effect; inconclusive = small, poorly fitted or top-dose-only effect, or another doubt; inactive = no such curve, though single readings can be large; an effect the other way counts as inactive or inconclusive. Potency is read from the fitted curve at half-maximal effect.
SMILES,p53null 39C tox,S16 F2sN tox,p53null 32C kill,GALC G270D act,pS6 MEF inh,PMP22 txn prim
Cc1c(-c2nc(-c3ccccc3F)no2)nnn1-c1cc(F)ccc1F,3.16µM*,0.3%,?,i,-3.8%,?
CCOc1ccccc1Nc1nc(-c2cccc(Cl)c2)c2c(n1)-c1ccccc1OC2,12.6µM*,3.9%,?,i,2.93µM*,-10.7%
Cc1ccn2c(Nc3ccccc3C)c(-c3ccc(N4CCOCC4)cc3)nc2c1,7.2%,-7.4%,22.0%,i,-1.0%,-21.2%
CCCS(=O)(=O)c1ncc(Cl)c(C(=O)N2CCN(c3ccc(OC)cc3)CC2)n1,-12.5%,5.01µM*,?,i,?,5.97µM*
Cc1ccc(-n2ncc3c(NC(C)c4ccccc4)ncnc32)cc1 (stereo not drawn),4.0%,4.6%,?,i,2.3%,5.0%
Cc1coc2cc3oc(=O)c(CCC(=O)NCc4ccc(Cl)cc4)c(C)c3cc12,-4.1%,·,-10.2%,·,1.7%,·
Cc1cc(C)c(NC(=O)Cn2c(=O)n(Cc3ccc(C(=O)NCc4ccco4)cc3)c(=O)c3sccc32)c(C)c1,10µM*,-6.5%,?,i,-6.1%,?
O=C(NC1CC1)c1ccc(Cn2c(SCc3ccccc3F)nc3cccnc32)cc1,12.6µM*,?,?,i,-11.7%,?
Cc1cccn2c(=O)c3cc(C(=O)NCC(C)C)sc3nc12,-12.1%,-1.0%,6.3%,3.98µM*,0.4%,-11.4%
CCC(C)NC(=O)Cn1ccc2cc(S(=O)(=O)N3CCCCC3)ccc21 (stereo not drawn),9.5%,-0.5%,17.3%,i,1.1%,2.6%
Cc1nc(-c2cccc(F)c2)sc1CCNC(=O)C(=O)Nc1ccc2c(c1)OCCO2,?,-8.7%,-10.7%,i,0.5%,?
Cc1ccc(N(CC(=O)N2CCN(c3cccc(Cl)c3)CC2)S(=O)(=O)c2c(C)noc2C)cc1,8.8%,-19.2%,12.1%,i,-8.3%,?
COc1cccc(CNC(=O)C(=O)Nc2ccc3nc4n(c(=O)c3c2)CCCCC4)c1,-18.0%,10.5%,10.8%,i,-10.3%,1.0%
CC(=O)C1=C(c2ccc(Cl)c(Cl)c2)N(C(C)=O)n2cnnc2S1,-22.5%,?,12.1%,i,14.7µM*,?
CCSc1ncc(Cl)c(C(=O)Nc2nnc(CC)s2)n1,7.2%,-2.2%,4.0%,i,3.4%,-1.2%
COc1ccc(/C=C/C(=O)Nc2ccc3nc(N4CCCCC4)cc(C)c3c2)cc1OC,-2.7%,?,-7.0%,i,?,?
COc1ccc(S(=O)(=O)N(C(=O)c2ccncc2)c2ccc3oc(C)c(C(C)=O)c3c2)cc1,?,?,1.5%,i,18.5µM*,12.6µM*
COc1ccc(/C=N/Nc2nncc3ccccc23)cc1,·,·,4.47µM*,·,·,·
Cn1nc([N+](=O)[O-])nc1Sc1ccc(Cl)cc1,·,·,-20.4%,·,·,·
CCOc1ccc(-c2nonc2NC(=O)c2oc3cc(Br)ccc3c2C)cc1,?,?,?,i,-12.4%,9.46µM*
COc1ccccc1NC(=O)c1sc2nc3c(cc2c1N)CCCCCC3,-5.9%,11.8%,-0.6%,11.2µM*,-16.9%,-26.2%
COc1ccc(NC(=O)c2cnc[nH]2)cc1,7.94µM*,-19.5%,17.8µM*,i,-1.8%,9.1%
CSc1ccc(-c2nnc(NC(=O)c3ccc4c(c3)OCCO4)o2)cc1,?,-21.3%,-16.0%,i,6.4%,?
COc1ccc(OC)c(C2CC(=O)c3c([nH]c(C(=O)OCc4ccc(C)cc4)c3C)C2)c1 (stereo not drawn),0.6%,?,19.5%,i,6.56µM*,-15.6%
O=S(=O)(Nc1cccc(-c2ccc(N3CCCCC3)nn2)c1)c1cccc(F)c1,10µM*,·,?,·,-3.2%,·
SMILES,p53null 39C tox,S16 F2sN tox,p53null 32C kill,GALC G270D act,pS6 MEF inh,PMP22 txn prim
COc1ccc(C2c3c(-c4ccccc4O)n[nH]c3C(=O)N2CCc2ccccc2)cc1 (stereo not drawn),?,?,44.3%,i,?,?
Cc1ccc(CNS(=O)(=O)c2ccc(-c3cnc(C4CC4)o3)cc2)cc1,8.3%,-24.8%,1.5%,i,1.5%,?
COc1ccc(Nc2c3c(nc4ccc(NC(=O)/C=C/c5cc(OC)c(OC)c(OC)c5)cc24)CCCC3)cc1OC,7.08µM*,11.2µM*,12.6µM*,i,2.07µM*,?
CN(C)c1ccc(/C=C(\C#N)c2nc3ccccc3c(=O)[nH]2)cc1,?,7.1%,0.316µM*,i,-18.4%,?
COc1ccc(S(=O)(=O)Nc2cccc(-c3ccc(N4CCCCCC4)nn3)c2)cc1F,-21.3%,·,-22.7%,·,0.3%,·
COc1ccc2[nH]cc(CCNC(=O)Nc3ccccc3)c2c1,-1.2%,-1.7%,4.4%,i,0.2%,-48.0%
CCOCCCn1c(=N)c(C(=O)NCc2ccco2)cc2c(=O)n3ccccc3nc21,-15.9%,1.4%,4.0%,22.4µM*,-1.8%,?
Cc1ccc(OCC(=O)Nc2nnc(S(=O)(=O)N3c4ccccc4CC3C)s2)cc1 (stereo not drawn),-8.9%,1.0%,-4.1%,i,-4.4%,7.4%
CN(C(=O)c1c2c(nc3ccccc13)C(=O)N(C1CCCCC1)C2)c1ccc(F)cc1,-5.8%,-16.9%,3.0%,i,-17.4%,?
Cc1cc(Nc2ccc(Cl)cc2C)nc(-n2nc(C)cc2C)n1,-7.3%,5.62µM*,-12.8%,i,0.0%,6.96µM*
CCS(=O)(=O)c1ncc(Cl)c(C(=O)N(Cc2ccccc2)Cc2ccco2)n1,?,3.55µM*,?,i,3.29µM*,3.18µM*
COc1cccc(C2=CC(c3ccccc3F)n3c(nc4ccccc43)N2)c1 (stereo not drawn),?,?,11.2µM*,i,0.1%,?
Cc1ccc(C(=O)Nc2cc3cc(Cl)ccc3oc2=O)cc1,-24.6%,-6.2%,12.5%,i,5.3%,6.5µM*
O=S(=O)(Nc1cccc(Cl)c1)c1ccc2[nH]c3c(c2c1)CCCCCC3,?,?,10µM*,i,-17.9%,?
Cc1cc(C)n(-c2nnc(Nc3cc(Cl)ccc3C)c3ccccc23)n1,10.4%,-0.3%,1.7%,i,15.6%,-26.6%

# Assay outcomes: PubChem, National Center for Advancing Translational Sciences (NCATS)
